Inconclusive results are not listed. The source made the active and inactive calls. Calls come from the whole dose curve.
Potency is the fitted concentration of half-maximal effect.

The nature of this assay: Primary qHTS to identify inhibitors of SARS-CoV-2 cell entry (AID 1645846). Note: nearly all actives have a fitted effect of over 45% in size. The conditions noted are these: SARS-CoV-2 pseudovirus cell entry assay, luminescence; activity change, negative = inhibition: at 57.1 µM (top of the series) unless noted. From the text:
Assay Provider: Wei Zheng, Ph.D.
National Center for Advancing Translational Sciences, National Institute of Health, Rockville, MD.
SARS-CoV-2 spike protein, within the viral envelope, mediates viral attachment and infection of host cells. The SARS-CoV-2 spike protein specifically binds to the host receptor ACE2 (Angiotensin-converting enzyme 2). This interaction promotes endocytosis of the viral particle, additional events lead to viral-host cell membrane fusion and release of the viral contents, allowing viral replication.
While SARS-CoV-2 requires BSL-3 facilities for live virus work, pseudotyped partices (PP) that incorporate SARS-CoV-2 spike proteins without replication elements could facilitate studies on viral entry mechanisms in a BSL-2 setting. This PP cell entry assay could also enable screening of small molecule compound libraries in BSL-2 setting to identify inhibitors of SARS-CoV-2 cell entry.
PROTOCOL TABLE (format as described by Inglese J, Shamu CE and Guy RK. 2007)
SEQUENCE No. (e.g., 1, 2, 3, etc.); […] (e.g., Cells, Incubation, Reagent, etc.); VALUE and DESCRIPTION.
1. Cells. Seed 1500 HEK293-ACE2 cells (Expi293F with stable expression of human ACE2) in 2 uL/well media (DMEM, 10% FBS, 1x L-glutamine, 1x Pen/Strep, 1 ug/ml puromycin) in white 1536-well assay plates (Greiner #782073).
2. Incubation. Incubate at 37C with 5% CO2 overnight (~16 h).
3. Compounds. Dispense 23 nL/well compounds in DMSO via pin transfer.
4. Incubation. Incubate for 1 hr at 37C 5% CO2.
5. Reagent. Dispense 2 uL/well of SARS-CoV-2-S pseudotyped particles. [a] PPs are produced with murine leukemia virus pseudotyping. [b] SARS-CoV-2-S is Wuhan-Hu-1 sequence (BEI #NR-52420) with C-terminal 19 amino acid truncation.
6. Centrifuge. […]
7. Incubation. Incubate at for 48 hr at 37C 5% CO2
8. Centrifuge. Remove supernatant with gentle centrifugation using a Blue Washer (BlueCat Bio).
9. Reagent. Dispense 4 uL/well of Bright-Glo Luciferase detection reagent (Promega #E2620).
10. Incubation. Incubate for 5 min at room temperature.
11. Detection. Read luminescence signal (Viewlux plate reader, PerkinElmer). Data was normalized with wells containing SARS-CoV-2-S PP as 100%, and wells containing bald PP (no fusion protein) as 0%.
(In general: Quantitative high-throughput screening tests each substance at several concentrations.)
`C#Cc1cccc(Nc2ncnc3cc4c(cc23)OCCOCCOCCO4)c1`: the activity change, negative = inhibition is -13.8%.
`Nc1nc(CC(=O)Nc2ccc(CCNC[C@H](O)c3ccccc3)cc2)cs1`: the activity change, negative = inhibition was -24.2%.
`C[C@@H](O)[C@@H]1NC(=O)[C@H](CCCCN)NC(=O)[C@@H](Cc2c[nH]c3ccccc23)NC(=O)[C@H](Cc2ccccc2)NC(=O)[C@@H](NC(=O)[C@H](N)Cc2ccccc2)CSSC[C@@H](C(=O)N[C@H](CO)[C@@H](C)O)NC1=O`: the activity change, negative = inhibition is -12.9% [at 27.1 µM].
Consider `CC1CCC(n2c3cnccc3c3cnc(Nc4ccc5c(n4)CCN(C(=O)CO)C5)nc32)CC1` (stereo not given), for which the outcome was “inactive [at 11.3 µM]”.
As for `C[C@H](NC(=O)CCC(F)(F)F)C(=O)N[C@@H]1C(=O)N(CCO)c2ncccc2-c2ccccc21`, the activity change, negative = inhibition is -2.66%.
Take `O=C(c1ccc(/C=C/c2n[nH]c3ccccc23)cc1)N1CCNCC1`: the outcome was inactive.
For `Cc1cc2nc3c(=O)[nH]c(=O)nc-3n(C[C@H](O)[C@H](O)[C@H](O)COP(=O)(O)OP(=O)(O)OC[C@H]3O[C@@H](n4cnc5c(N)ncnc54)[C@H](O)[C@H]3O)c2cc1C`, the activity change, negative = inhibition is -9.08% [at 27.1 µM].
Still for that read-out and setting: the result for `CCCCCCCCCCCCCC(=O)OCC(COP(=O)([O-])OCC[N+](C)(C)C)OC(=O)CCCCCCCCCCCCC` (stereo not given) reads -12.7%; that for `O=P(O)(O)OC(Cn1cncn1)(Cn1cncn1)c1ccc(F)cc1F`, -20.2%.
Same read-out and setting: the figure for `CN(C(=O)CO)c1c(I)c(C(=O)NCC(O)CO)c(I)c(C(=O)NCC(O)CO)c1I` (stereo not given) is -14.3%; for `Cc1cc(C)c(S(=O)(=O)N(CCc2cccc(Br)c2)Cc2ccc(-c3cccc(S(C)(=O)=O)c3)cc2)c(C)c1` it is -5.91%.
With `COC1=C(C(=O)O)N2C(=O)[C@@H](NC(=O)[C@H](N)C3=CCC=CC3)[C@H]2SC1`, the activity change, negative = inhibition was -17.7%.
With `CNc1ncc(-c2ccc3c(=O)c(C(=O)O)cn(C4CC4)c3c2C)cc1C`, the activity change, negative = inhibition was -15.2% [at 19 µM].
Turning to `NC[C@@H]1O[C@H](O[C@H]2[C@H](O)[C@H](O[C@H]3[C@@H](O)[C@H](N)C[C@H](N)[C@H]3O[C@H]3O[C@H](CN)[C@H](O)[C@H](O)[C@H]3N)O[C@@H]2CO)[C@@H](N)[C@@H](O)[C@@H]1O`, the activity change, negative = inhibition was -25.4% [at 5.25 µM].
For the compound `C=Cc1cc(O)cc2nc(-c3ccc(O)c(F)c3)oc12`, the activity change, negative = inhibition was -0.0201%.
For the compound `CC1(C)[C@H](C=C(Cl)Cl)[C@@H]1C(=O)OCc1c(F)c(F)cc(F)c1F`, the result was inactive.
Consider `C[C@]12C=CC(=O)C=C1CC[C@@H]1[C@@H]2[C@@H](O)C[C@@]2(C)[C@H]1CC[C@]2(O)C(=O)COP(=O)(O)O`, for which the activity change, negative = inhibition is -19.2% [at 11.3 µM].
As to `CCc1c(-c2ccccc2C)nc2c(C#N)c[nH]n2c1=O`, the activity change, negative = inhibition was -14.3%.
With `COC(=O)/C=C/C(=O)N(O)CCCCNCc1ccc(COC(=O)Nc2cccc3ccccc23)cc1`, the activity change, negative = inhibition was -27.1%.
Still for that read-out and setting: the result for `COc1ccc(C(=O)N2CCN(C(=O)/C=C/c3ccc(Br)cc3)CC2)cc1` reads -2.12%; that for `COc1ccc(-c2oc3ncnc(N)c3c2-c2ccc(NC(=O)Nc3cc(C(F)(F)F)ccc3F)cc2)cc1`, 0.997%; that for `CN1CCN(C2=Nc3ccccc3Cc3ccccc32)CC1`, -23.9%.
`C[C@H](Nc1ncnc2nc[nH]c12)c1cc2ccc(F)cc2nc1-c1ccccn1`: the activity change, negative = inhibition was -9.43%.
For `CCN(CC)CCNC(=O)c1c(C)[nH]c(/C=C2/C(=O)Nc3ccc(-c4csc(-c5ccccc5)n4)cc32)c1C`, the Potency was 22.4 µM (active).
Regarding `Nc1nc(OCc2cc(Br)cs2)c2[nH]cnc2n1`, the compound was classed as inactive.
As to `O=C(Cc1cccs1)NC1C(=O)N2C(C(=O)[O-])=C(C[n+]3ccccc3)CSC12` (stereo not given), the activity change, negative = inhibition was -15.7%.
Regarding `CCOC(=O)[C@@H](N)CS`, the activity change, negative = inhibition is -29%.
Take `[2H]C([2H])([2H])C(O)([C@@H](C)/C=C/[C@@H](C)[C@H]1CC[C@H]2/C(=C/C=C3C[C@@H](O)C[C@H](O)C3)CCC[C@]12C)C([2H])([2H])[2H]`: the activity change, negative = inhibition was -60.1%.
Regarding `CC(C)c1c(-c2ccccc2)nc2c(C#N)c[nH]n2c1=O`, the compound was called inactive.
For `CC(C)(C)C[C@H]1N[C@@H](C(=O)NC2CCC(O)CC2)[C@H](c2cccc(Cl)c2F)[C@@]12C(=O)Nc1cc(Cl)ccc12` (stereo not given in full), the Potency is 28.2 µM (active).
In the case of `CC(C=CC1=C(C)CCCC1(C)C)=CC=CC(C)=CC(=O)Oc1c(C)c(C)c2c(c1C)CC[C@@](C)(CCC[C@H](C)CCC[C@H](C)CCCC(C)C)O2`, the outcome is “inactive [at 5.25 µM]”.
As for `CCCCC(CC)COc1ccc(-c2nc(-c3ccc(OC)cc3)nc(-c3ccc(OCC(CC)CCCC)cc3O)n2)c(O)c1` (stereo not given), the outcome is “inactive [at 5.25 µM]”.
Regarding `Cc1cn(CCN2CCN(c3ccccc3-c3cc(C#N)cc(C(=O)NCCCN4CCCC4)c3)CC2)c2ccccc12`, the Potency was 17.8 µM (active).
Consider `Cn1c(NC[C@@H](N)Cc2ccccc2)nc(-c2ccncc2)c(-c2ccc3ccccc3c2)c1=O`, for which the Potency is 28.2 µM (active).
Turning to `C#C[C@]1(O)CC[C@H]2[C@@H]3CCC4=C/C(=N/O)CC[C@@H]4[C@H]3CC[C@@]21CC`, the activity change, negative = inhibition was -1.12%.
Regarding `NC1CCCN(c2c(/C=C3\SC(=O)NC3=O)cccc2-c2ccccc2)C1` (stereo not given), the activity change, negative = inhibition is -5.59%.
In the case of `CC(=O)[C@@]1(O)CC[C@H]2[C@@H]3CCC4=CC(=O)CC[C@@H]4[C@H]3CC[C@@]21C`, the activity change, negative = inhibition was -22.5%.
Turning to `Cc1c(Cl)c(C)[n+]([O-])c(Cl)c1-c1noc(-c2cc(O)c(O)c([N+](=O)[O-])c2)n1`, the Potency was 14.1 µM (active).
In the case of `CN[C@@H]1[C@H](O)[C@H](O[C@@H]2[C@H](O)[C@@H](O[C@H]3O[C@H]([C@@H](C)NC)CC[C@H]3N)[C@@H](N)C[C@H]2N)OC[C@]1(C)O`, the activity change, negative = inhibition is -8.26% [at 11.3 µM].
As to `O=C(O)c1ccc(-c2c[nH]c3ncc(-c4ccccc4)cc23)cc1C1CCCC1`, the Potency is 2.82 µM (active).

These data come from PubChem BioAssay (NCATS).
